Laboratory results: paper PMC10668032, “Altered binding affinity of SIX1-Q177R correlates with enhanced WNT5A and WNT pathway effector expression in Wilms tumor”
Whole data set: some 33,000 sequences, median “e-score” near -0.05, cut for the highest 2% near 0.38. The list comes from a sample in which the highest values are over-represented; it also holds similar and randomly drawn sequences.

Target: T1, SIX1-Q177R homeodomain (human, UniProt Q15475 108-198, Q177R)
T1 sequence: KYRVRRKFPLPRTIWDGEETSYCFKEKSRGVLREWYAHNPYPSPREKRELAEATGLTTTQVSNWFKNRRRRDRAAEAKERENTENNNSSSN
Assay: universal protein binding microarray; Universal all-10-mer PBM (8x60K, AMADID 030236), 300 nM GST-tagged protein, Alexa Fluor 488 anti-GST; buffer, salt, pH and temperature not stated (as in Berger); high values mean tight binding
Settings: protein: ivt; tags: N-terminal GST; dsDNA, one strand shown
How it was run: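 Duplicate protein binding microarrays (universal 'all 10-mer', 8×60K format) were incubated with GST-tagged homeodomains at 300 nM final concentration. Binding was quantified as 8-mer E-scores with the Universal PBM Analysis Suite.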

Sequence | binding signal [E-score]
AGAGCACC | 0.202 ± 0.0183
AACACTTC | 0.326 ± 0.0413
ACAAACAC | 0.379 ± 0.0204
CACTTCAC | 0.154 ± 0.0408
TCGGGTAA | 0.194 ± 0.00451
GTAAGCAC | 0.189 ± 0.00735
CACTCCGC | 0.256 ± 0.00576
AAACTAGA | 0.163 ± 0.00455
CGGGTGCA | 0.238 ± 0.0106
CACACCCA | 0.382 ± 0.038
AGGTGACT | 0.165 ± 0.006
ATGTCGTG | 0.222 ± 0.0295
AGGTGTAC | 0.4703 ± 0.00148
ATTAGGTG | 0.296 ± 0.00518
CACCACGC | 0.2817 ± 0.00156
CGGGGTCC | 0.241 ± 0.0168
TAGAGTCA | 0.196 ± 0.0118
GAGTACCC | 0.173 ± 0.00951
GCGGGGGA | 0.157 ± 0.00972
CCCGGATA | 0.164 ± 0.0511
CACGACGC | 0.151 ± 0.0468
ATGATACC | 0.335 ± 0.0146
AACACGAC | 0.373 ± 0.0147
ACAACACA | 0.232 ± 0.0598
CACCCAAG | 0.366 ± 0.00569

Sequence | binding signal [E-score]
CACCAAGC | 0.26 ± 0.0355
CGCCGCCG | 0.208 ± 0.031
CGGGGTGA | 0.166 ± 0.0603
ACACCAGG | 0.472 ± 0.00716
CCCCGCTA | 0.199 ± 0.0313
ACGTGTGA | 0.293 ± 0.00636
AACACCGG | 0.4831 ± 0.000693
GGTGTACA | 0.4817 ± 0.00156
CGCACACC | 0.395 ± 0.0298
ACACATAC | 0.18 ± 0.0765
GAGTGTCA | 0.45 ± 0.0122
CACGCCGA | 0.194 ± 0.0137
AGTGTACC | 0.414 ± 0.00528
AAAAACAC | 0.368 ± 0.0203
CACTTGCA | 0.173 ± 0.0121
CCCCTCAG | 0.251 ± 0.0116
ATCGAGGG | 0.167 ± 0.00486
CGGGTACC | 0.16 ± 0.0136
ATAACACA | 0.2399 ± 0.00217
CCGACTCC | 0.159 ± 0.044
AGACACGC | 0.346 ± 0.00786
CAGCACAC | 0.269 ± 0.0132
GAAGACAC | 0.38 ± 0.00523
GGGGGTAC | 0.331 ± 0.0182
GGTGTCGA | 0.4869 ± 0.00312

Sequence | binding signal [E-score]
ACCCGGTG | 0.3599 ± 0.0016
GACGACAC | 0.429 ± 0.0137
CACTAATG | 0.164 ± 0.0232
CGTGTCCA | 0.4 ± 0.0263
CACACCCC | 0.402 ± 0.0285
AGTGTTTG | 0.336 ± 0.0138
AACGGAGT | 0.152 ± 0.031
GCACCATA | 0.174 ± 0.00986
TCTACACA | 0.194 ± 0.0545
ATAACACC | 0.479 ± 0.0087
GTGGATCA | 0.161 ± 0.0203
ACATACCC | 0.17 ± 0.00441
CCCCCGCA | 0.218 ± 0.0293
GAAGGGTA | 0.169 ± 0.0222
GCCGATCC | 0.19 ± 0.00748
GATTACAC | 0.451 ± 0.00984
ACACAGTG | 0.259 ± 0.0202
CGGATCCG | 0.183 ± 0.00497
CGTGTAAC | 0.43 ± 0.0129
AGGCGACA | 0.25 ± 0.0166
CTCGGGTA | 0.168 ± 0.0141
GGATCACA | 0.168 ± 0.0336
ACACTGTC | 0.336 ± 0.0232
AGTGTGAA | 0.276 ± 0.021
CGGGGTGC | 0.219 ± 0.0401

Sequence | binding signal [E-score]
AGTTAGGA | 0.153 ± 0.019
CACTCACC | 0.242 ± 0.0149
CGGCTACG | 0.164 ± 0.00561
ACACTGTG | 0.381 ± 0.0114
CCGTGTCG | 0.441 ± 0.0221
ATGGTGTG | 0.405 ± 0.0177
GAATTACA | 0.22 ± 0.0378
ACAAGGGG | 0.185 ± 0.0199
AGAGTACA | 0.186 ± 0.00263
CCACACCC | 0.393 ± 0.0374
GTGTACAA | 0.4291 ± 0.00333
CACACACG | 0.248 ± 0.0453
ACGCCGCC | 0.153 ± 0.0249
AGTGTTGC | 0.321 ± 0.00542
ACGCACAC | 0.307 ± 0.0495
ACACCAAG | 0.455 ± 0.0109
CCGATACC | 0.361 ± 0.0126
AACACACC | 0.395 ± 0.0142
GGGTCACA | 0.202 ± 0.0391
ATACTCTC | 0.158 ± 0.0315
ACTGTGTC | 0.155 ± 0.074
AGTACCCA | 0.175 ± 0.0132
CACCGCAC | 0.333 ± 0.0118
ACGTGTAT | 0.321 ± 0.0343
CGGTGTCC | 0.489 ± 0.00456

Sequence | binding signal [E-score]
GTGGACAC | 0.419 ± 0.0259
ATAGTGTC | 0.3846 ± 0.00175
GAGACAAC | 0.1522 ± 0.00125
ACGGATCA | 0.172 ± 0.0172
CACACATA | 0.15 ± 0.0738
ATTACACG | 0.435 ± 0.0178
ATGCGGTG | 0.295 ± 0.0245
ATACCAAC | 0.163 ± 0.00749
GAAGTGTC | 0.387 ± 0.0118
GGCACACC | 0.351 ± 0.0301
CACCGGGG | 0.256 ± 0.0427
CATACACC | 0.4625 ± 0.00144
CACCTGCG | 0.26 ± 0.0138
TATACACA | 0.169 ± 0.034
CTGGTGTC | 0.4826 ± 0.00371
AAGTGTCC | 0.332 ± 0.00652
CGTGTGGA | 0.159 ± 0.00165
GGGGTCAA | 0.253 ± 0.0228
ATACACTA | 0.364 ± 0.0337
ACGCCGTG | 0.185 ± 0.00332
GGGCGGTA | 0.18 ± 0.0297
AGGGTGTC | 0.4879 ± 0.00164
GGATCCAA | 0.201 ± 0.0192
GGTACACA | 0.322 ± 0.0315
GGTGCACA | 0.268 ± 0.0361

Sequence | binding signal [E-score]
GCGTTTAC | 0.16 ± 0.0218
CACCGAGA | 0.276 ± 0.0313
AGTTGGGG | 0.16 ± 0.00841
GTGTTTAA | 0.375 ± 0.015
CGTGCACG | 0.17 ± 0.0561
CCCTCACG | 0.165 ± 0.0328
ACGCCTCA | 0.165 ± 0.0291
GACACATA | 0.234 ± 0.0761
ATACCCCC | 0.364 ± 0.0151
ACCACACG | 0.297 ± 0.00738
CACTTGAA | 0.202 ± 0.00417
CATTACAC | 0.452 ± 0.0182
CAATAGTG | 0.17 ± 0.0397
CCGCCACA | 0.282 ± 0.0124
ACACGTCT | 0.344 ± 0.0192
CAGGGTGG | 0.161 ± 0.0171
ACCCAGTG | 0.21 ± 0.0315
ATTCACTC | 0.151 ± 0.0349
CGCAAACA | 0.181 ± 0.0196
CACCGTTA | 0.24 ± 0.0265
ACCCAAGT | 0.157 ± 0.00998
GAGGATAC | 0.235 ± 0.0473
CACCACCG | 0.3551 ± 0.000962
AGTGTCCG | 0.365 ± 0.00508
CCCTACTC | 0.19 ± 0.0302

Sequence | binding signal [E-score]
TATCGTCA | 0.211 ± 0.012
CCCACACG | 0.2877 ± 0.0011
ACTCCCGA | 0.172 ± 0.0235
GCGGGTTA | 0.21 ± 0.00486
CGCCACCC | 0.19 ± 0.0435
CAGGTGTA | 0.464 ± 0.00823
CACGCATC | 0.168 ± 0.00731
AGGATCCC | 0.155 ± 0.0155
AGCACCGA | 0.197 ± 0.00674
ACACTTCC | 0.349 ± 0.026
TCGGTACA | 0.219 ± 0.0249
ACCACCCC | 0.249 ± 0.0234
CATACACG | 0.385 ± 0.00816
CCGACACC | 0.488 ± 0.0101
CCGCGCGG | 0.172 ± 0.0537
GTCGTGTA | 0.438 ± 0.00933
GGCACCCC | 0.158 ± 0.0472
ACCCCGGT | 0.298 ± 0.00305
AGTGTTGA | 0.318 ± 0.0168
AGGATACC | 0.337 ± 0.0124
CATACACA | 0.205 ± 0.0341
GTGCCAAC | 0.156 ± 0.0339
